Measurements: PubChem BioAssay (NCI)
This is part of a sample that, as a whole, favours compounds with a hit. Of some 79,000 tested, about 15% had one in any assay. No stated cut-off is given here; in the data, active means growth inhibition above about 70%; inactive means the rest.

Tests used:
[1] = NCI Yeast Anticancer Drug Screen. Data for the rad50 strain (AID 155);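 further: 0% = growth of vehicle-only cultures of the same strain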; details: S. cerevisiae rad50 strain growth inhibition; at 50.0 µM; active compounds read high
Method in brief: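 DNA repair mutant yeast, compound exposure, growth read-out; inhibition is taken relative to vehicle.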

[2] = NCI Yeast Anticancer Drug Screen. Data for the mec2-1 strain (AID 157); details: S. cerevisiae mec2-1 strain, at 50.0 µM, active compounds read high
Method in brief: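 Cells of the genetically defined mec2-1 yeast strain are incubated with test compound. Inhibition of growth is calculated against vehicle-treated controls.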

[3] = NCI Yeast Anticancer Drug Screen. Data for the sgs1 mgt1 strain (AID 161);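 further: 0% = growth of cultures given vehicle only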; details: S. cerevisiae sgs1 mgt1 strain, at 50.0 µM, active compounds read high
Method in brief: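 Test agents were incubated with a DNA-repair-mutant yeast strain. Growth was then read and compared against vehicle-treated controls.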

[4] = NCI Yeast Anticancer Drug Screen. Data for the cln2 rad14 strain (AID 165);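 further: 0% = growth equal to vehicle treated cultures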; details: S. cerevisiae cln2 rad14 strain, at 50.0 µM, active compounds read high
Method in brief: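 The screen exposed genetically defined yeast (cln2 rad14) to test compounds and scored growth inhibition relative to vehicle-treated controls.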

[5] = NCI Yeast Anticancer Drug Screen. Data for the bub3 strain (AID 167); details: S. cerevisiae bub3 mutant strain, at 50.0 µM, active compounds read high
Method in brief: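 In this screen, a yeast mutant lacking normal mitotic checkpoint function is challenged with compound. Relative growth versus vehicle gives the inhibition value.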

[6] = NCI Yeast Anticancer Drug Screen. Data for the mlh1 rad18 strain (AID 175); details: S. cerevisiae mlh1 rad18 strain growth inhibition; at 50.0 µM; active compounds read high
Method in brief: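 Compound-treated yeast growth, normalised to vehicle controls. Strain bears defined DNA repair mutations.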

Measured: growth inhibition

CN1CCCC2C3=CC=C4CC(O)CCC4(C)C3CCC21C (stereo unspecified)
inactive: [1] 60.4% | [2] 21.5% | [3] 34.9% | [4] 14.5% | [5] 23.9% | [6] 35.5%

CCn1nnc2c(C(N)=O)ncn2c1=O
inactive: [1] 0.6% | [2] -38.7% | [3] -44.1% | [4] 14.1% | [5] -14.8% | [6] -16.6%

O=C(CSC1=NCCN1)c1ccccc1
inactive: [1] -17.9% | [2] 6.3% | [3] -27.1% | [4] -57.9% | [5] 8.55% | [6] 11.6%

CC1CCCC(C)C1CO (stereo unspecified)
inactive: [1] 3.65% | [2] -31.6% | [3] 7.75% | [4] 22.7% | [5] -17.8% | [6] 15.8%

CC(Nc1ccc(Br)cc1[N+](=O)[O-])C(=O)O (stereo unspecified)
inactive: [1] 22.1% | [2] 11.6% | [3] 58.2% | [4] 19.1% | [5] 30.8% | [6] 6.95%

N#CCCSc1nnc(N)s1
inactive: [1] -7.85% | [2] -7.9% | [3] -8.65% | [4] 16.9% | [5] -2.95% | [6] -14.8%

COc1cc(/C=N/N=C(\N)NO)cc(Cl)c1O
inactive: [1] -20.4% | [2] -29.1% | [3] -27.3% | [4] -19.2% | [5] -8% | [6] -36.1%

C/C(=N\NC(=S)N1CCC(c2ccccc2)CC1)c1ccccn1
inactive: [1] -24.3% | [2] 3.95% | [3] 0.25% | [4] -22.4% | [5] 4.65% | [6] 13.8%

N#CCCCCCCCCCC#N
inactive: [1] -18.9% | [2] -36% | [3] -47.4% | [4] 25.9% | [5] -52.5% | [6] 11.4%

c1cc(CSC2=NCCN2)ccc1CSC1=NCCN1
inactive: [1] -8% | [2] 9.25% | [3] -9.2% | [4] -24.3% | [5] 8.9% | [6] -3.85%

Br/C=C/c1ccccc1
inactive: [1] 23.6% | [2] 11.3% | [3] 0.6% | [4] -14.7% | [5] 5.85% | [6] 46.1%

CC(=O)Nc1nnc(S(C)(=O)=O)s1
inactive: [1] -29.6% | [2] -29% | [3] -55.6% | [4] 7.25% | [5] -36.9% | [6] -33%

C[N+](C)([O-])Cc1cccc(NC(=O)c2ccc(C(=O)Nc3cccc(C[N+](C)(C)[O-])c3)cc2)c1
inactive: [1] -4.3% | [2] 1.25% | [3] -8.2% | [4] 1.3% | [5] -12.8% | [6] -7.95%

CCC(=O)OCCCc1ccccc1
inactive: [1] 22.1% | [2] 8.25% | [3] 15.8% | [4] 9.25% | [5] 12.3% | [6] 10.8%

CC(=O)Oc1ccccc1C=C(C(=O)O)C(=O)O
inactive: [1] -7.7% | [2] -11.5% | [3] -8.1% | [4] -20.7% | [5] -9.2% | [6] -10.9%

CC(C)(C)OC(=O)NC(C)(C)C(=O)NCCC(=O)O
inactive: [1] 0% | [2] -70% | [3] -1.8% | [4] 3.35% | [5] -15.2% | [6] -13.5%

CS(=O)(=O)OC12CC3CC(CC(C3)C1)C2
inactive: [1] 7.3% | [2] -9.1% | [3] -11.8% | [4] -26.5% | [5] -0.75% | [6] 5.55%

CCNC(=S)N/N=C/c1cc(OC)ccc1O
inactive: [1] -11.7% | [2] 23.4% | [3] 0.2% | [4] 11% | [5] 23.1% | [6] -13.9%

O=[N+]([O-])c1ccc(-c2ccc(-c3ccccc3)cc2)cc1
inactive: [1] -1.8% | [2] -12.7% | [3] 5.35% | [4] -15.4% | [5] -10.7% | [6] -3.6%

COC1C(O)CC(OC2C(C)OC(Oc3cc(O)c4c(O)c5c(cc4c3)C[C@@H]([C@H](OC)C(=O)[C@@H](O)[C@@H](C)O)[C@H](OC3CC(OC4CC(OC6CC(C)(O)C(O)C(C)O6)C(O)C(C)O4)C(O)C(C)O3)C5=O)CC2OC(C)=O)OC1C (stereo partly specified)
inactive: [1] -7.9% | [2] -3.45% | [3] -32.9% | [4] 10% | [5] 2.45% | [6] 0.4%

COc1ccc(OC)c(/C=C/c2ccc(NC(=O)Nc3ccccc3Cl)cc2)c1
inactive: [1] 10.8% | [2] 2.3% | [3] -7.9% | [4] -39.1% | [5] 1.2% | [6] 13.8%

CC(C)C1CC(C)(C)C2CC3OC(C(C)C)CC(C)(C)C3CC2O1 (stereo unspecified)
inactive: [1] -12.1% | [2] -3% | [3] 2.75% | [4] -2.65% | [5] -10.3% | [6] 1.35%

O=C(N=C1[Se]C(=Nc2ccccc2)C(=Nc2ccccc2)N1c1ccccc1)c1ccccc1
inactive: [1] 9.45% | [2] 5.1% | [3] 6.55% | [4] 20.6% | [5] 2.75% | [6] 3.25%

COc1cc(-c2c(C#N)c(OC)[nH]c(=O)c2C#N)cc(OC)c1OC
inactive: [1] 3.85% | [2] 13.3% | [3] 7.55% | [4] 13.4% | [5] 1.85% | [6] -0.45%

COc1ccccc1N1C(=O)/C(=N\OC(=O)c2c(-c3c(Cl)cccc3Cl)noc2C)SC1=S
inactive: [1] -13.9% | [2] -26.6% | [3] -19.5% | [4] 11% | [5] -34.8% | [6] -0.2%

C[Si](C)(C)c1ccc(C(N)=O)cc1
inactive: [1] 14.4% | [2] 16.4% | [3] 3.3% | [4] 8.3% | [5] 8.65% | [6] 8.7%

O=C(Nc1ccccc1Cl)c1ccccc1O
inactive: [1] 10.1% | [2] -8.7% | [3] -3.2% | [4] -48.6% | [5] -5% | [6] -16.4%

O=C1c2cc(Cl)ccc2-n2c(noc2=O)C2CSCN12 (stereo unspecified)
inactive: [1] -8% | [2] -10.3% | [3] -21% | [4] 8.85% | [5] -18.3% | [6] 11.6%

O=C(Oc1ccc([N+](=O)[O-])cc1)C(CSC(c1ccccc1)(c1ccccc1)c1ccccc1)N1C(=O)c2ccccc2C1=O (stereo unspecified)
inactive: [1] 61.8% | [2] 46.7% | [3] 44.5% | [4] 58.7% | [5] 31.9% | [6] 52.8%

CN1CNC(=O)c2n[nH]nc21
inactive: [1] -1.25% | [2] 34.5% | [3] -4.15% | [4] -21% | [5] 13.1% | [6] -2.7%

C/C=C(\C)C(=O)OC1C2C(C)C(=O)OC2C(O)C(C)C2C=CC(=O)C21C (stereo unspecified)
inactive: [1] -21.1% | [2] -23.5% | [3] -7.9% | [4] 9.4% | [5] -21.4% | [6] 6.5%

Cc1ccc(C)c2c1C1CCCCC3(OCCCO3)C21O (stereo unspecified)
inactive: [1] -4.2% | [2] -6.3% | [3] -44.2% | [4] -6.9% | [5] -24.2% | [6] -0.85%

Nc1ccc2ccccc2c1Cl
inactive: [1] -9.05% | [2] -38.5% | [3] -11.4% | [4] 6% | [5] -44.4% | [6] -11.3%

O=C1c2ccccc2C(=O)N1CNc1cccc(NCN2C(=O)c3ccccc3C2=O)n1
inactive: [1] -35.8% | [2] -22.1% | [3] -23.1% | [4] 13.4% | [5] -6.5% | [6] -34.8%

Clc1cc2ncn(C3CCCO3)c2cc1Cl (stereo unspecified)
inactive: [1] 6.3% | [2] 5.1% | [3] 3% | [4] 5.95% | [5] 49% | [6] 11.8%

CC[O-].Cc1ccc2cccc([O-])c2n1.Cc1ccc2cccc([O-])c2n1.Cc1ccc2cccc([O-])c2n1.[Ti+4]
inactive: [1] -18.1% | [2] -5.75% | [3] -1.5% | [4] 20% | [5] -1.25% | [6] 4.3%

O=C(O)C(c1ccccc1)C(O)C1CCCCC1 (stereo unspecified)
inactive: [1] 0.8% | [2] -1.75% | [3] -1.15% | [4] -13.1% | [5] -8.1% | [6] 4.5%

O=C(O)CC/C(=N\Nc1ccc([N+](=O)[O-])cc1[N+](=O)[O-])c1ccccc1
inactive: [1] 0.7% | [2] 26.4% | [3] 44.3% | [4] -18.4% | [5] 16.2% | [6] 30.3%

O/N=C(/CC(O)(C(F)(F)F)C(F)(F)F)c1ccccc1
inactive: [1] -9.1% | [2] -18% | [3] -7.9% | [4] -38.8% | [5] -6.9% | [6] 11.8%

CCN(C)C(=O)NC(C)=O
inactive: [1] 2.65% | [2] 11.1% | [3] -17.9% | [4] -14% | [5] 2.5% | [6] 15%

CCOC(=O)/C(N=Nc1ccc(O)cc1)=C(\C)O
inactive: [1] -6.4% | [2] 28.4% | [3] 17.7% | [4] 24.9% | [5] -1.2% | [6] -0.65%
